# Screening data as filed in PubChem BioAssay.
# PTHR1 agonist: PTHR1 (human) receptor agonism. Q03431. 410,000 tested, 0.075% active. Potency, µM (highest dose often 115 µM), for the others: top-dose activation, most hits filed as activators. AID 743266. HEK293 GP2 PTHR1 cells, GloSensor cAMP luminescence, 1 h; note: potency is the fitted concentration of half-maximal effect; nearly all actives have a fitted effect of over 55% in size
# Target sequence (Q03431 whole entry, looked up): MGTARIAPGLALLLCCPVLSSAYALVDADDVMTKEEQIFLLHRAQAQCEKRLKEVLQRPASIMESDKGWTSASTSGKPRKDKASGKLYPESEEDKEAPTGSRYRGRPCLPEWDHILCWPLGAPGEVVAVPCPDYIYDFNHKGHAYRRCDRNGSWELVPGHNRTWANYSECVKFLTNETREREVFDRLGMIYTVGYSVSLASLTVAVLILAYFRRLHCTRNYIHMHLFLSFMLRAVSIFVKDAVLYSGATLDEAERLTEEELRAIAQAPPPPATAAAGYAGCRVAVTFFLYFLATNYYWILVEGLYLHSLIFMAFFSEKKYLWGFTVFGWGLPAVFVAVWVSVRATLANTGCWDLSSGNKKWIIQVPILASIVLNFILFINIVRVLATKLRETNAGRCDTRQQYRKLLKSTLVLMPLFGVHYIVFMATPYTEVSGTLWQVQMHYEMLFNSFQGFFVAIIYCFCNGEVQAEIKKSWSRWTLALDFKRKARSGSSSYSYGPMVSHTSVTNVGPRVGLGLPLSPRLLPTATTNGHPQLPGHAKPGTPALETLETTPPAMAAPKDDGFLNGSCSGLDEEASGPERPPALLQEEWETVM
#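 HEK-293-derived GP2 cells expressing PTHR1 and a GloSensor cAMP reporter, 3,000/well, plated overnight, given luciferin plus IBMX (each 0.5 mM as added) for 1 h at 37 °C, then compound for 1 h at 37 °C. Luminescence was read after 15 min at room temperature.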
# HEK293 tox: cytotoxicity counter-screen for GLP-1 receptor inverse agonists; 410,000 tested, 0.13% active; AID 624418; HEK293 cAMP-luciferase reporter cells, luminescence, 24 h; Potency, µM (highest dose often 38.3 µM), for inactives: top-dose activity change, negative = inhibition, hits mostly inhibitors;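 note: loss of luciferase light is scored as toxicity; potency is the fitted concentration of half-maximal effect; % is set by controls: 0 for no effect and ±100 for the full control effect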
#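 Luminescence readout: signal drop marks cytotoxicity. Plated cells grew 12 h at 37 °C, 5% CO2, received 23 nL compound for 24 h, then got luciferase reagent, read after 12 min at RT.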
# TRHR enhancer: TRH receptor (human) allosteric enhancement; enhancement, % at 2 µM; 360,000 tested, 0.66% active; TRHR cells, fluo-8 calcium fluorescence, EC20 TRH enhancement; in the data active = enhancement above about 30%; note: 0% is about no effect
#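 TRHR-expressing cells loaded with fluo-8 calcium dye were read kinetically (ex 480/em 530) during compound addition, then stimulated with an EC20 of TRH (10 nM final). Enhancement of the Gq-mediated intracellular calcium response was scored.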
# GLP1R ag: activates the human GLP-1 receptor. HEK293 GLP-1R CRE-luciferase, luminescence, 4-6 h; cells express a hypersensitive GLP-1R form. Potency, µM (top dose mostly 45.6 µM), without a hit: at the top dose activation, most hits filed as activators. 380,000 tested, 0.007% active; note: potency is the fitted concentration of half-maximal effect; % of control where 0% means no effect
# TRHR ag: agonists of human TRH receptor; P34981; TRHR cells, calcium flux fluo-8, FDSS agonist mode; activation, % at 2 µM; 360,000 tested, 0.18% active; in the data active = activation above about 30%; note: 0% is about no effect
#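 TRHR-expressing cells loaded with fluo-8 calcium dye; 23 nL library compound pin-transferred, kinetic FDSS fluorescence (Ex 480/Em 530) recorded about 180 s for agonist-induced calcium release, before a 10 nM TRH EC20 addition for potentiator mode.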
# GLP1R inv ag: acts as inverse agonist at human GLP-1 receptor | P43220 | HEK293 GLP-1R CRE-luciferase, luminescence, 24 h; GLP-1R form is constitutively active | Potency, µM (titrated, usually from 38.3 µM), for the others: top-dose activity change, negative = inhibition, most hits filed as inhibitors | 410,000 tested, 1.6% active | AID 624417; note: potency is the fitted concentration of half-maximal effect; % is set by controls: 0 for no effect and ±100 for the full control effect; nearly all actives have a fitted effect of over 55% in size
#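 Using stably transfected HEK293 (constitutively active GLP-1R, cAMP-luciferase reporter), compounds were incubated 24 hr and luciferase measured by luminescence.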
# Numbers without * were called inactive; i = inactive; u = inconclusive; x = no result shown; [ ] = another dose, or the depositor's remark. Compounds with a hit are over-represented: about 2.4% of the library has one in this group of screens. Unless noted, calls come from the whole dose curve; as a rule, active = well fitted curve in the direction sought with a large enough effect; inconclusive = small, poorly fitted or top-dose-only effect, or another doubt; inactive = no such curve, though single readings can be large; an effect the other way counts as inactive or inconclusive.
SMILES,PTHR1 agonist,HEK293 tox,TRHR enhancer,GLP1R ag,TRHR ag,GLP1R inv ag
CNc1ncnc2sc(-c3ccccc3)cc12,-23.8%,7.8%[0.307 µM],-4.6,u,-1.2,-12.3%[0.307 µM]
CCOC(=O)C1C(C(=O)NN)C1C(=O)Nc1ccccc1 (configuration not stated),-11.1%,3.2%,0.8,3.4%,0.1,0.1%
CCOC(=O)C1CCCN(C(=O)c2[nH]c3ccccc3c2Sc2ccc(Cl)cc2)C1 (configuration not stated),-30.8%,u,-2.5,x,1.2,11.2µM*
COc1ccc(NC(=O)c2ccc(OC(F)F)cc2)cc1Cl,-16.7%,-26.0%,-3.0,6.5%,0.2,u
CCOC(=O)/C(=C\C=C1/Sc2cc(OCC)c(OCC)cc2N1CC)C(C)=O,i,5.8%,19.3,0.9%,159.5*,16.9%
O=C(CCN1C(=O)C2CC=C(Cl)CC2C1=O)Nc1ccccc1O (configuration not stated),i,-14.4%,16.8,19.8%,0.1,2.6%
COC(=O)C1=C(C)OC(N)=C(C#N)C1c1ccccc1F (configuration not stated),-0.1%[57.5 µM],7.4%,-2.3,-15.6%,-0.1,-1.6%
CCCCCNC(=O)C(CCc1ccccc1)n1c(=O)c(-c2cc3ccccc3[nH]2)nc2ccccc21 (configuration not stated),i,388.4%,x,x,x,3.55µM*
CCCCCCCCCCCCN1[C@@H](CC(=O)OC)c2cc(C(F)(F)F)ccc2S1(=O)=O,-21.5%,-31.5%,x,6.4%,x,8.0%
O=C(NCCCCc1ccccc1)c1cccc(NC(=O)C2CCCCC2)c1,-28.9%,-19.8%,x,-5.6%,x,11.2µM*
COc1ccc(NC(=O)c2cc(OC)c(OC)c(OC)c2Br)cc1OC,i,14.9%,39.1*,2.7%,-0.2,21.8%
CCCC(=O)Nc1nnc(SCC)s1,-14.9%,1.6%,9.6,0.5%,-0.3,1.9%
CC(=O)Nc1nc(C)c(Oc2cccc(C(F)(F)F)c2)c(=O)[nH]1,i,7.5%,-3.1,0.7%,0.6,26.8%
O=C(CSc1nc2ccccc2s1)N1c2ccccc2Sc2ccccc21,u,12.6%,x,-0.1%,x,5.62µM*
COc1cccc2nc3c(C(=O)NCCN(C)C)cccc3cc12,-23.7%,-1.1%,x,-28.0%,x,12.6µM*
CC(Oc1ccc2c(-c3ccccc3)cc(=O)oc2c1)C(=O)N[C@H](Cc1c[nH]c2ccccc12)C(=O)O (some centres not stated),-15.8%,4.0%,9.2,5.5%,0.4,-4.3%
NC(=O)CC[C@@H]1NC(=O)[C@H](CO)NC(=O)c2cc([N+](=O)[O-])cc(I)c2NCC[C@@H](C(N)=O)NC(=O)[C@H](Cc2ccc(O)cc2)NC1=O,x,x,-3.3,x,-0.1,x
O=C(NCN1C(=O)C2C3C=CC(C3)C2C1=O)OC1CCCCC1 (configuration not stated),-6.4%[57.5 µM],-5.0%,-4.3,-0.1%,0.9,0.9%
O=C1[C@H]2[C@@H](c3ccccc3)N[C@]3(CCCN(Cc4ccc(F)cc4)C3=O)[C@H]2C(=O)N1Cc1ccccc1,-5.0%,-5.7%,x,-1.4%,x,-22.9%
Cc1ccc(S(=O)(=O)Nc2nccs2)cc1[N+](=O)[O-],-17.5%,-1.2%,24.8,-1.0%,0.7,-14.7%
CC(=O)/C(=N/Nc1ccccc1[N+](=O)[O-])N1CCCc2ccccc21,-7.7%,u,-9.0,20.7%,-0.5,10µM*
CCC(C)NCC(=O)Nc1cc(S(=O)(=O)N(CC)c2ccccc2)ccc1Cl (configuration not stated),i,-2.6%,0.8,6.4%,-0.6,u
COc1cc(/C=C2\SC(=Nc3ccc(O)cc3)NC2=O)cc(OC)c1O,i,u,2.7,u,44.2*,58.8%
CCOC(=O)c1c(NC(=O)Cc2coc3cc(C)cc(C)c23)sc2c1CCC2,u,9.6%,-2.6,x,-1.3,2.5%
CN1CCN(CCCNC(=O)c2ccc3c(c2)N(Cc2ccc(F)cc2)CCS3)CC1,i,-26.6%,2.9,14.1%,-0.7,5.62µM*
SMILES,PTHR1 agonist,HEK293 tox,TRHR enhancer,GLP1R ag,TRHR ag,GLP1R inv ag
CC(C)c1ccc(NC(=O)N2CCN(S(=O)(=O)c3ccccc3)CC2)cc1,-25.5%,-6.0%,-2.4,4.2%,0.1,5.62µM*
O=C(C1COc2ccccc2O1)N1CCN(c2ccccc2O)CC1 (configuration not stated),-16.6%,2.0%,-6.3,4.2%,1.5,-27.7%
Cc1ccccc1CN(C)C(=O)COC(=O)c1ccc2[nH]c(C)c(C)c2c1,-0.1%,-28.9%,x,2.2%,x,8.91µM*
CCc1ccc(NC(=O)NCC2CCN(Cc3cccc(Cl)c3)CC2)cc1,i,-18.4%,25.3,-7.6%,1.7,12.6µM*
CC(C)(C)OC(=O)N(Cc1ccccc1)Cc1ccccc1OCc1cccc(NC(=O)c2ccccc2)c1,i,0.9%,x,-4.3%,x,u
CC(C)(C)c1cc(CN(CCO)CCO)cc(C(C)(C)C)c1O,-33.8%[57.5 µM],5.2%,-5.5,-6.1%,0.3,3.3%
Cc1cccc(S(=O)(=O)Nc2cc(Cl)ccc2N2CCOCC2)c1,-14.4%,-1.6%,x,7.0%,x,10µM*
COc1ccc(-c2[nH]ncc2C(=O)NCc2ccc(F)cc2)cc1,-3.7%,-1.9%,-1.9,x,-0.3,9.1%
CSc1cccc(Nc2cc(C(=O)NCCc3ccc(Cl)cc3)c3ccccc3n2)c1,18.0%,3.7%,-4.0,-14.6%,1.1,5.01µM*
COc1ccc(S(=O)(=O)N(C)C)cc1NCC(=O)Nc1ccc(Br)c(C)c1,-91.6%,-6.5%,8.1,9.3%,-0.9,11.2µM*
CS(=O)(=O)N(Cc1nc(-c2ccc(F)cc2)no1)c1ccccc1Cl,-13.9%,2.6%,-2.7,-6.4%,-0.7,u
OCCN(CCO)c1ccc2ccccc2c1,-20.3%,-4.2%,7.4,0.9%,-0.6,-26.4%
CCOc1cc(S(=O)(=O)NC2CC(C)(C)NC(C)(C)C2)ccc1Cl,-10.0%,0.8%,-3.2,6.1%,-0.5,11.2µM*
COc1ccc(-c2onc(C)c2C)cc1S(=O)(=O)Nc1ccc(OC(F)(F)F)cc1,-91.6%,-5.3%,-0.9,x,0.0,12.6µM*
S=C(NCCc1c[nH]c2ccccc12)NC1CC1,i,-3.4%,32.5*,22.5%,-0.4,-21.7%
O=c1cc(N2CCCC2)c2ccccc2o1,i,9.4%,34.6*,8.5%,0.3,12.5%
COCCNC(=O)CN(Cc1ccc2c(c1)OCO2)C(=O)CCC(=O)Nc1nccs1,i,-11.2%,2.8,-7.1%,0.7,-7.8%
COc1ccccc1-c1c(-c2ccc(O)cc2O)n[nH]c1C(F)(F)F,-18.6%,-15.4%,-12.8,-2.9%,0.7,11.2µM*
